Here are results for 36 compounds from ChEMBL document CHEMBL3433997, “St. Jude Leishmania screening dataset” (2016).

Type in all cases: functional
Test [1] addresses Solute carrier family 2, facilitated glucose transporter member 1 (Homo sapiens) (UniProt P11166). Kind of test: ST_JUDE_LEISH: Cytotoxicity at 2uM final concentration against transgenic Leishmania Mexicana promastigotes LmGLUT1 that are glucose transport deficient and complemented with the human glucose transporter GLUT1. Activity is measured by DNA content using SYBR green in vitro.

Test [2] deals with Hexose transporter 1 (Plasmodium falciparum) (UniProt O97467). Put plainly: ST_JUDE_LEISH: Cytotoxicity at 2uM final concentration against transgenic Leishmania Mexicana promastigotes LmPfHT that are glucose transport deficient and complemented with the Plasmodium falciparum hexose transporter. Activity is measured by DNA content using SYBR green in vitro.
Test [3] has as its target Glucose transporter (Leishmania mexicana) (UniProt O61059). Put plainly: ST_JUDE_LEISH: Cytotoxicity at 2uM final concentration against transgenic Leishmania Mexicana promastigotes LmGT2 that are glucose transport deficient and complemented with the L. Mexicana glucose transporter 2. Activity is measured by DNA content using SYBR green in vitro.

Where “and” joins values, the source holds several entries; their conditions need not be identical. Identical values can stand only once.

Sequence of Solute carrier family 2, facilitated glucose transporter member 1 (Homo sapiens) (P11166 whole entry): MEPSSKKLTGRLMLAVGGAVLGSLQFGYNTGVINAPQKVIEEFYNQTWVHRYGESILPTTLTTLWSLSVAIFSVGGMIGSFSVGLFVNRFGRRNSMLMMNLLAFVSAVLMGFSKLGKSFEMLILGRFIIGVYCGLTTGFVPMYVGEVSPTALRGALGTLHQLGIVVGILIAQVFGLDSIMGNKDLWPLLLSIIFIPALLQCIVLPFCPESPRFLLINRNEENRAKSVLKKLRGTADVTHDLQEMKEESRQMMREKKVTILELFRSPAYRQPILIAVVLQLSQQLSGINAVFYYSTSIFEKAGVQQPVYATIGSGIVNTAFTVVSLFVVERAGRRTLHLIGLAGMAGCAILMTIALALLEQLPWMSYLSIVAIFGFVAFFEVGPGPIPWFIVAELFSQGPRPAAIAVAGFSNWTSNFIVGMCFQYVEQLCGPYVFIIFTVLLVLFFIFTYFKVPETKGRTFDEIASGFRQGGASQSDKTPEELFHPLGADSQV

One may read the inhibition as the drop in the measured response relative to a control, in per cent. As to `c1ccc(CCNc2ccnc(Nc3ccc4[nH]nnc4c3)n2)cc1`, the inhibition stood at 14.1% in test [1], 13.9% in test [2] and 10.8% in test [3].
Regarding `COc1ccccc1CNC(=O)CCn1c(=O)[nH]c2ccsc2c1=O`, the inhibition is 2.58% in test [1], 3.17% in test [2] and 1.36% in test [3].
Take `CCC(C)NS(=O)(=O)c1ccc2nc(Nc3cccc(SC)c3)n(C(C)C(C)C)c2c1` (stereo not drawn): the inhibition in test [1] stood at 3.91%; in test [2], 4.3%; in test [3], 3.8%.
`Oc1cccc(-c2nc3cc(C4=NC5CCCCC5N4)ccc3[nH]2)c1` (stereo not drawn): the inhibition in test [1] was 3.58% and 0.07%; in test [2] it was 3.97% and -1.13%; in test [3] it was 2.39% and 0.63%.
As for `COC(=O)CCn1c(C2CCN(CC3CCC(NC(=O)/C=C/c4ccc(Cl)c(Cl)c4)CC3)CC2)nc2ccccc21` (stereo not drawn), the figures for the inhibition in test [1], in test [2] and in test [3] were 0.97%, 2.03% and 3.04%, respectively.
Take `COc1ccc(-c2cc(-c3nc4cc(CN)ccc4[nH]3)c(=O)n(C)c2)cc1OC`: the inhibition in test [1] was 0.63%; in test [2], 0.83%; in test [3], -0.74%.
For `COc1cc2nc(C)nc(Nc3ccc4c(ccn4Cc4ccccc4)c3)c2cc1OC`, in that order: 5.04%, 5.91% and 5.53%.
As to `CCCCCN(C(=O)Nc1cc(C(F)(F)F)cc(C(F)(F)F)c1)C(C)c1nc2ccccc2c(=O)n1CC` (stereo not drawn), the figures for the inhibition in test [1], in test [2] and in test [3] were -0.28%, 1.02% and 6.73%, respectively.
For `CCc1ccc2nc(-c3ccc(F)cc3)nc(SCC(=O)Nc3sc(C)c(C)c3C#N)c2c1`, the inhibition in test [1] stood at 5.67%; in test [2], 7.28%; in test [3] it was 5.07%.
For `O=C(Cc1ccccn1)Nc1cccc(-c2cccc(-c3nc4cc(C(F)(F)F)ccc4[nH]3)c2)c1`, in that order: 0.14%, 1.02% and -0.1%.
In the case of `Cc1ccc(C(C)C)c(Oc2ccc3nc(N)nc(N)c3c2)c1`, the inhibition amounted to 13.2% in test [1], 8.97% in test [2] and 5.01% in test [3].
For `CC(C)(C)OC(=O)N[C@@H](CS(=O)(=O)CCNC(=N)COCc1ccccc1)C(=O)OC(C)(C)C`, in that order: 7.09%, 6.29% and 5.74%.
For `CS(=O)(=O)Nc1cccc(-c2cnc3[nH]cc(-c4ccc(CN)cc4)c3c2)c1`, in that order: 4.62%, 4.04% and 3.33%.
In the case of `Cc1cc2nc(-c3ccc(C(=O)NCc4cccc(C(F)(F)F)c4)cc3)[nH]c2cc1C`, the inhibition in test [1] is -0.3%; in test [2], -2.94%; in test [3], -2.9%.
On the same counts, the results for `Nc1nc2c(ncn2COC2COP(=O)(O)OC2)c(=O)[nH]1` (stereo not drawn) are 12.2%, 12% and 12.3%.
On the same counts, the results for `COc1ccc(-c2nc3cccnc3n2CC(=O)Nc2cc(Cl)c(Cl)cc2Cl)c(OC)c1` are -3.62%, -1.91% and -2.74%.
`O=S(=O)(NC1CCN(c2ccnc3cc(Cl)ccc23)C1)c1cccs1` (stereo not drawn): the inhibition in test [1] was 0.41%; in test [2], -0.12%; in test [3], 1.61%.
On the same counts, the results for `N#CC(c1ccc(Cl)cc1)c1ccc2c(C(F)(F)F)cc(C(F)(F)F)nc2n1` (stereo not drawn) are 2.34%, 2.87% and 0.92%.
Regarding `COc1ccc(NC(=O)c2ccc(-c3nc(-c4cccc(C(F)(F)F)c4)cs3)cc2)cc1N1CCN(C)CC1`, the inhibition turned out to be 0.87% in test [1], 1.59% in test [2] and 2.01% in test [3].
With `COc1cccc(-c2nn(C)c3sc(C(=O)NCCN(C)Cc4ccccc4)cc23)c1`, the inhibition in test [1] is 2.97%; in test [2], -0.73%; in test [3], 2.24%.
In the case of `CCn1ccc2c(N3CCCC3=O)cc(C(=O)N[C@@H](Cc3ccccc3)[C@H](O)CNCc3cccc(OC)c3)cc21`, the inhibition turned out to be 1.06% in test [1], 1.98% in test [2] and 0.14% in test [3].
For `CC(CN1CCN(CC(c2ccc(F)cc2)N2CCN(C)CC2)CC1)C(=O)c1ccc(O)cc1` (stereo not drawn), in that order: 2.71%, 2.35% and 2.04%.
For `COc1ccc(N2CCN(C(CNC(=O)C3CCCCC3)c3ccc4c(c3)OCO4)CC2)cc1` (stereo not drawn), in that order: 3.65%, 4.28% and 4.35%.
For `O=[N+]([O-])c1cccc(CNC2CCN(Cc3ccc(Cl)c(Cl)c3)CC2)c1`, in that order: 7.37%, 4.47% and 7.35%.
With `CC(=O)N(C)c1cccc(C(=O)Nc2ccc(-c3cccc(-c4nc5cc(C(F)(F)F)ccc5[nH]4)c3)cc2)c1`, the inhibition in test [1] is 11.5%; in test [2] it was 10.1%; in test [3], 9.62%.
On the same counts, the results for `CCc1ccc(-n2c(NC(=O)c3ccccc3)nc3ccc(S(=O)(=O)NC(C)C(C)C)cc32)cc1` (stereo not drawn) are -1.74%, -1.8% and -1.72%.
On the same counts, the results for `Cc1cccc2nc(-c3cccc(-c4ccc(NC(=O)c5cccnc5)cc4)c3)[nH]c12` are 3.18%, 4.09% and 2.31%.
Consider `COc1ccc(CCN(C)CCCOc2ccc(NC(=O)c3cccc4c(=O)c5ccccc5[nH]c34)cc2)cc1OC`, for which the inhibition came out at 5.62% in test [1], 2.58% in test [2] and 1.73% in test [3].
On the same counts, the results for `COc1ccc2c(c1)Sc1ccccc1C(N1CCN(CCO)CC1)C2` (stereo not drawn) are 1.57%, 2.05% and 2.69%.
On the same counts, the results for `N#Cc1ccc2c(c1)CCN(CCC1CCC(NC(=O)/C=C/c3c[nH]c4ccc(F)cc34)CC1)CC2` (stereo not drawn) are 0.97%, 3.57% and 2.6%.
`COc1cc2nc(N3CCC(CNC(=O)c4ccc(-c5ccc(C(=O)N(C)C)cc5)c(OCCO)c4)CC3)nc(N)c2cc1OC`: the inhibition in test [1] was determined as 2.82%; in test [2], 3.22%; in test [3] it was 2.26%.
For `CC(C)Cc1ccc(N2CCN(CCCCNC(=O)c3ccc(NC(=O)c4cc(C(F)(F)F)cc(C(F)(F)F)c4)cc3)CC2)cc1`, the results for the inhibition in test [1], in test [2] and in test [3] were 0.41%, 1.08% and -0.64%, respectively.
For the compound `O=C(Nc1cccc(F)c1)NC1CCN(c2ccnc3cc(Cl)ccc23)C1` (stereo not drawn), the results for the inhibition in test [1], in test [2] and in test [3] were 2.72%, 2.74% and 4.22%, respectively.
For the compound `N#Cc1ccc(-c2ccc3nc(N4CCCN(C5CCC5)CC4)ccc3c2)cc1`, the inhibition in test [1] came out at 6.14%; in test [2], 7%; in test [3] it was 6.34%.
For `O=C(N[C@@H](Cc1ccccc1)[C@H](O)CNC1CCCc2ccccc21)c1cc(C2CCCC2)cc(N2CCCC2=O)c1` (stereo partly drawn), the inhibition was -0.02% in test [1], 0.77% in test [2] and -0.94% in test [3].
For `CC1CC(NCCCNc2cc(=O)c3ccccc3[nH]2)c2c1cc(Cl)c(Cl)c2Cl` (stereo not drawn), in that order: -1.8%, -2.9% and 2.54%.
